Data reported in PubChem BioAssay (NCATS).
Values joined by “and” are separate entries in the source; they are usually repeats but may differ in a detail not shown here. Equal values may be shown once. Inconclusive results are not listed. Where a call stands in place of a potency, no number is given. Active and inactive are the calls of the source. Unless noted, the call rests on the fitted dose curve.

Columns and labels:
[1] = molecular target: Peroxisome proliferator-activated receptor delta (Homo sapiens) (UniProt Q03181); experiment: qHTS assay for small molecule agonists of peroxisome proliferator-activated receptor delta signaling (AID 588534)
Summary of the method: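 Titration series tested in agonist mode on beta-lactamase reporter cells; 18 hrs at 37 C after a 5 hr pre-incubation. Readout: CCF4 fluorescence, 2 hrs RT. Hill equation gives EC50 and maximal response.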

[2] = qHTS for Inhibitors of the Functional Ribonucleoprotein Complex (vRNP) of Lassa (LASV) Arenavirus: LASV Primary Screen - GLuc reporter signal (AID 1347082; calls by dose curve; tested in HEK293 reporter line; further: nearly all actives have a fitted effect of over 60% in size)
[3] = qHTS for Inhibitors of the Functional Ribonucleoprotein Complex (vRNP) of Lassa (LASV) Arenavirus: Viability assay - alamar blue signal for LASV Primary Screen (AID 1347083; calls by dose curve; tested in HEK293 reporter line; further: nearly all actives have a fitted effect of over 80% in size)
[4] = qHTS for Inhibitors of the Functional Ribonucleoprotein Complex (vRNP) of Lymphocytic Choriomeningitis Arenaviruses (LCMV): Viability assay - alamar blue signal for LCMV Primary Screen (AID 1347085; calls by dose curve; tested in HEK293 reporter line; further: nearly all actives have a fitted effect of over 80% in size)
[5] = molecular target: Nucleoprotein (Lymphocytic choriomeningitis virus (strain Armstrong)) (UniProt P09992); experiment: qHTS for Inhibitors of the Functional Ribonucleoprotein Complex (vRNP) of Lymphocytic Choriomeningitis Arenaviruses (LCMV): LCMV Primary Screen - GLuc reporter signal (AID 1347086); further: nearly all actives have a fitted effect of over 70% in size
[6] = qHTS profiling of the MIPE4 collection as inhibitors of Plasmodium falciparum (3D7) proliferation (AID 743344; call rule not given here); details: P. falciparum 3D7 in erythrocytes, SYBR Green DNA fluorescence, 72 h; at 28.5 µM (top of the series) unless noted
Summary of the method: (§1)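 Parasite DNA was quantified by SYBR Green I fluorescence (ex 485, em 535 nm) after overnight lysis in saponin/Triton buffer at room temperature. Cultures at 0.3% parasitemia and 2.5% hematocrit were first exposed to compound for 72 h at 37 C; signals were normalised to artemisinin (0.29 uM) and vehicle wells.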

[7] = qHTS profiling of the MIPE4 collection as inhibitors of Plasmodium falciparum (DD2) proliferation (AID 743345; call rule not given here); details: P. falciparum Dd2 in erythrocytes, SYBR Green DNA, 72 h; at 28.5 µM (top of the series) unless noted
Summary of the method: as §1

[8] = qHTS profiling of the MIPE4 collection as inhibitors of Plasmodium falciparum (DD2) proliferation (Rep 2) (AID 743346; call rule not given here); details: P. falciparum Dd2 in erythrocytes, SYBR Green DNA, 72 h; at 28.5 µM (top of the series) unless noted
Summary of the method: as §1

[9] = qHTS profiling of the MIPE4 collection as inhibitors of Plasmodium falciparum (HB3) proliferation (AID 743347; call rule not given here); details: P. falciparum HB3 in erythrocytes, SYBR Green DNA, 72 h; at 28.5 µM (top of the series) unless noted
Summary of the method: as §1

[10] = molecular target: Cytochrome P450 3A4 (Homo sapiens) (UniProt P08684); experiment: qHTS Assay for Inhibitors and Substrates of Cytochrome P450 3A4 (AID 884; active means well fitted curve in the direction sought with a large enough effect; an effect the other way counts as inactive or inconclusive; further: potency means the concentration at half of the fitted maximal effect; nearly all actives have a fitted effect of over 50% in size)
Summary of the method: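 Luminescent readout of luciferin produced by CYP3A4 (20 nM) dealkylation of Luciferin-PPXE, 25 uM (its KM). NADPH-driven reaction ran 60 min at RT after 10 min compound preincubation; data scaled to 57 uM ketoconazole as 100% inhibition.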

[11] = molecular target: Cytochrome P450 3A4 (Homo sapiens) (UniProt P08684); experiment: qHTS Assay for Activators of Cytochrome P450 3A4 (AID 885; active means well fitted curve in the direction sought with a large enough effect; an effect the other way counts as inactive or inconclusive; further: nearly all actives have a fitted effect of over 65% in size)
Summary of the method: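 Activators are scored by enhanced luminescence from CYP3A4 conversion of luciferin-PPXE (25uM, equal to KM) to luciferin, after 60 min at RT with an NADPH-regenerating system.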

[12] = molecular target: Bile acid receptor (Homo sapiens) (UniProt Q96RI1); experiment: qHTS assay for small molecule agonists of farnesoid X receptor signaling (AID 588527); details: HEK293T FXR-UAS-bla, beta-lactamase ratio, 16 h; activation: stronger effect = higher value
Summary of the method: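 Read-out: beta-lactamase reporter fluorescence with CCF4 substrate in GeneBLAzer FXR-UAS-bla HEK293T cells, after 16 h compound exposure at 37 C. Response scaled between DMSO basal (0%) and chenodeoxycholic acid at 100 uM (100%).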

[13] = molecular target: Cytochrome P450 2C9 (Homo sapiens) (UniProt P11712); experiment: qHTS Assay for Inhibitors and Substrates of Cytochrome P450 2C9 (AID 883; active means well fitted curve in the direction sought with a large enough effect; an effect the other way counts as inactive or inconclusive; further: potency means the concentration at half of the fitted maximal effect; nearly all actives have a fitted effect of over 60% in size)
Summary of the method: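 10nM CYP2C9 + 100uM Luciferin-H (=KM), 25mM KPO4; cpd 10 min 37C; NADPH regen, 60 min 37C; stop/detect with P450 Glo-Buffer 20 min; luminescence. Norm. to 57uM sulphaphenazole as full inhibition.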

[14] = molecular target: Cytochrome P450 2D6 (Homo sapiens) (UniProt P10635); experiment: qHTS Assay for Inhibitors and Substrates of Cytochrome P450 2D6 (AID 891; active means well fitted curve in the direction sought with a large enough effect; an effect the other way counts as inactive or inconclusive; further: potency means the concentration at half of the fitted maximal effect; nearly all actives have a fitted effect of over 60% in size)
Summary of the method: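 Luminescent read-out of luciferin formed by 5 nM human CYP2D6 demethylating 30 uM Luciferin-ME EGE (Km level) over 60 min at room temperature after NADPH regeneration addition. Data normalized to full inhibition by 1.43 uM quinidine.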

[15] = molecular target: Ubiquitin carboxyl-terminal hydrolase 1 (Homo sapiens) (UniProt O94782); experiment: Inhibitors of USP1/UAF1: Pilot qHTS (AID 504865; active means well fitted curve in the direction sought with a large enough effect; an effect the other way counts as inactive or inconclusive; further: potency means the concentration at half of the fitted maximal effect; nearly all actives have a fitted effect of over 35% in size)
Summary of the method: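 In 50mM HEPES pH 7.8 containing 0.5mM EDTA, 1mM TCEP, 0.1 mg/ml BSA and 0.01% Tween-20, 1nM USP1/UAF1 is exposed to compound for 15 min, then Ub-Rho (150nM final) is added and fluorescence is read over time.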

[16] = S16 Schwann cell PMP22 intronic element beta-lactamase assay (AID 624044); further: potency means the concentration at half of the fitted maximal effect; nearly all actives have a fitted effect of over 15% in size
Summary of the method: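 Beta-lactamase reporter under a PMP22 intronic regulatory element in stable S16 rat Schwann cells; 24 h compound exposure. 460 nm blue signal normalized between DMSO (0%) and potassium clavulanate, with 535 nm FRET tracking viability; curves classed by r2 and response.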

[17] = Primary qHTS for inhibitors of SARS-S pseudo-typed particle cell entry (AID 1479145); further: nearly all actives have a fitted effect of over 45% in size; further: potency means the concentration at half of the fitted maximal effect
[18] = Confirmatory qHTS for activators (rescue) of SARS-CoV-2 Cytopathic Effect (CPE) (AID 1508606); further: potency means the concentration at half of the fitted maximal effect; nearly all actives have a fitted effect of over 70% in size
[19] = Confirmatory qHTS to identify inhibitors of SARS-CoV-2 cell entry (AID 1645844); further: nearly all actives have a fitted effect of over 45% in size; further: potency means the concentration at half of the fitted maximal effect
Summary of the method: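 HEK293-ACE2, overnight seeding; cpd 1 h, 37C/5% CO2; + SARS-CoV-2-S MLV PP (Wuhan-Hu-1, ΔC19); 48 h; Bright-Glo luminescence. Data normalised to S PP and bald PP wells.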

[20] = VSVG counterscreen qHTS to identify inhibitors of SARS-CoV-2 cell entry (AID 1645847); further: potency means the concentration at half of the fitted maximal effect; nearly all actives have a fitted effect of over 65% in size
Summary of the method: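 Luminescence from a luciferase reporter, normalised to bald particle and VSV-G pseudotyped particle wells, is the read-out. Cells are HEK293 expressing human ACE2, exposed to compound 1 h before a 48 h particle infection at 37 °C.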

[21] = Cytotoxicity counterscreen for inhibitors of SARS-CoV-2 cell entry (AID 1645845); further: nearly all actives have a fitted effect of over 50% in size
Summary of the method: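 Counterscreen run in the same HEK293-ACE2 line as the pseudotyped-particle entry assay, without particles. Viability after 48 h at 37 C was read as ATP luminescence, scaled between cell-containing and cell-free wells.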

Chain of Peroxisome proliferator-activated receptor delta (Homo sapiens) (Q03181 whole entry, looked up): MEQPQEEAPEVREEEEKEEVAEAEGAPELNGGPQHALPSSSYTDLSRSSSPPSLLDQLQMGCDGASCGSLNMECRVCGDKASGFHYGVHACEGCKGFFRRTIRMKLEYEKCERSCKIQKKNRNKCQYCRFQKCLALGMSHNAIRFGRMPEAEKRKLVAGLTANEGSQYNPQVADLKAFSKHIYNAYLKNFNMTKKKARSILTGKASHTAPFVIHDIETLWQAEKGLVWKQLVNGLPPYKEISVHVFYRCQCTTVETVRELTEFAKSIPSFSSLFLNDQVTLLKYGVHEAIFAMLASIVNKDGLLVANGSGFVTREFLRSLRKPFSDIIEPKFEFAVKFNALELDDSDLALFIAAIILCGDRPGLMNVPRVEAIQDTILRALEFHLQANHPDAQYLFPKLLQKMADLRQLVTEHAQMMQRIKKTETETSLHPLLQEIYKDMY
Chain of Nucleoprotein (Lymphocytic choriomeningitis virus (strain Armstrong)) (P09992 whole entry, looked up): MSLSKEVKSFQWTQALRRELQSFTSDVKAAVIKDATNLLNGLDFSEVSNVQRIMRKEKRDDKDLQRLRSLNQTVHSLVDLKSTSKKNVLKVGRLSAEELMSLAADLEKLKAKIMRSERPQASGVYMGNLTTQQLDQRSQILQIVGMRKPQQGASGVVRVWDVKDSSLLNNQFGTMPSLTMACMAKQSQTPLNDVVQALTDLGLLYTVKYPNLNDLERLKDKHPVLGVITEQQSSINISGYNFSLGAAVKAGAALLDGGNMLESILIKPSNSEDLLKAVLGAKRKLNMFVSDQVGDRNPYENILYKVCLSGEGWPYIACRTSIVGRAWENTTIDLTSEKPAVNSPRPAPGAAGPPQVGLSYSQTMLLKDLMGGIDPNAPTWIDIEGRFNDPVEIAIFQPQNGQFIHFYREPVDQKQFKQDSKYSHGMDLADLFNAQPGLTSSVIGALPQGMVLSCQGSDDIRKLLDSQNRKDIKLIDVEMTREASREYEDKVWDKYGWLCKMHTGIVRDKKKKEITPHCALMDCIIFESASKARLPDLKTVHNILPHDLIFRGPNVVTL
Chain of Bile acid receptor (Homo sapiens) (Q96RI1 whole entry, looked up): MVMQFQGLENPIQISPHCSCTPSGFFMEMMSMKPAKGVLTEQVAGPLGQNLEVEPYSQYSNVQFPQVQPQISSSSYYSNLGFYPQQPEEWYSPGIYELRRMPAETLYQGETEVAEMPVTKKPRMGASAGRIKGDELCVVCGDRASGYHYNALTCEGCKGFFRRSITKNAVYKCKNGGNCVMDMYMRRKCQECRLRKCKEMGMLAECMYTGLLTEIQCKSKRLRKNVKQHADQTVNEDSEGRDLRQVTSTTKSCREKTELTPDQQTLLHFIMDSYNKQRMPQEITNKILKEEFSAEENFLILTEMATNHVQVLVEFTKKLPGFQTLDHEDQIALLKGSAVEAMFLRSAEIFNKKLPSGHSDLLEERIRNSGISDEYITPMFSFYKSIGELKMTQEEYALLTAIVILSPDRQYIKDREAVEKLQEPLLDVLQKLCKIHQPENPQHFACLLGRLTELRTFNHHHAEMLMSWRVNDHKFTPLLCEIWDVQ
Chain of Cytochrome P450 3A4 (Homo sapiens) (P08684 whole entry, looked up): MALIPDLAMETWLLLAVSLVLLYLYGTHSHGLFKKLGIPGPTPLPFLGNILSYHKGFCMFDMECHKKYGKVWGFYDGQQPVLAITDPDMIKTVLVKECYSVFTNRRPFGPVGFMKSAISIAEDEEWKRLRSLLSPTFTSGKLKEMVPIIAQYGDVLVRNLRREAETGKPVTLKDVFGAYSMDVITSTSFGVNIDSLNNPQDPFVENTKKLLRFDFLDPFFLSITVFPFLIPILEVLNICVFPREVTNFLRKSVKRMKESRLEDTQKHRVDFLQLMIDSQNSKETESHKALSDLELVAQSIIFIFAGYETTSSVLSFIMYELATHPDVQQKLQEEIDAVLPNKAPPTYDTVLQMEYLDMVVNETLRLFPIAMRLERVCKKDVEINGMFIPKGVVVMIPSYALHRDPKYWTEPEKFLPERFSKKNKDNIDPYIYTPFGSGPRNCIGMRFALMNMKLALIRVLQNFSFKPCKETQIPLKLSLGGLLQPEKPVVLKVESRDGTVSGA
Chain of Ubiquitin carboxyl-terminal hydrolase 1 (Homo sapiens) (O94782 whole entry, looked up): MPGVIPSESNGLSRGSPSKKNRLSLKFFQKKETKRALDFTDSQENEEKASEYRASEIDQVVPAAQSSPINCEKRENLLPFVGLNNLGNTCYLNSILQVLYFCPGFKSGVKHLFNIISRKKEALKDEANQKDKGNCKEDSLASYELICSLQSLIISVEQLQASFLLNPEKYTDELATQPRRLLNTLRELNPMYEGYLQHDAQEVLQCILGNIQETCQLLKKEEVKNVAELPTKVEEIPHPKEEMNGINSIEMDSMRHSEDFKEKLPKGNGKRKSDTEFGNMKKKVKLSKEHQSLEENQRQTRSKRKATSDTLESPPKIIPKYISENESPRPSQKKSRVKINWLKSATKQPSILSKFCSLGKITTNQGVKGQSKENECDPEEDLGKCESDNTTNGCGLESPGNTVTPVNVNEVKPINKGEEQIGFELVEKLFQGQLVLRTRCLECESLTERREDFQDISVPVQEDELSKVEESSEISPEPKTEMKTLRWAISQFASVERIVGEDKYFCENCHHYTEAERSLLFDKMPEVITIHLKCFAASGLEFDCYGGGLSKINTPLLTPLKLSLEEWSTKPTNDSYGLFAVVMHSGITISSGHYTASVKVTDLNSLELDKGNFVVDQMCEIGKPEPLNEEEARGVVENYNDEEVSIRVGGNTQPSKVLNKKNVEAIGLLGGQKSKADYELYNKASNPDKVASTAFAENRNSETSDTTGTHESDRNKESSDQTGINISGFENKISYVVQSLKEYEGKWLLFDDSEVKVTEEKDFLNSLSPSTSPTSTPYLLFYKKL
Chain of Cytochrome P450 2C9 (Homo sapiens) (P11712 whole entry, looked up): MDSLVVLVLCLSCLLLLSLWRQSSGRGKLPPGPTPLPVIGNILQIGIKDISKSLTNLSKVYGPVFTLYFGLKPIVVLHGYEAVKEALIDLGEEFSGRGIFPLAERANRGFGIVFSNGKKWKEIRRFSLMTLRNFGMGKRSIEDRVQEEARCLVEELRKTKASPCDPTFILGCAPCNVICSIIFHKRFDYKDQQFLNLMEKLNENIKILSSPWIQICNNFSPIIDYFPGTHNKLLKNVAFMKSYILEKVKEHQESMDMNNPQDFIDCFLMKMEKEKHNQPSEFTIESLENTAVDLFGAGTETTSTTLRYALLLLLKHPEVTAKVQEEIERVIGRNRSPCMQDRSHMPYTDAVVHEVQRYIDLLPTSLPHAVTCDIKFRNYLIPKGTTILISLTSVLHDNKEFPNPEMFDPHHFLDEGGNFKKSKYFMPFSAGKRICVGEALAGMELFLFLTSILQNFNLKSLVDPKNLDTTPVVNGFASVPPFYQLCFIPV
Chain of Cytochrome P450 2D6 (Homo sapiens) (P10635 whole entry, looked up): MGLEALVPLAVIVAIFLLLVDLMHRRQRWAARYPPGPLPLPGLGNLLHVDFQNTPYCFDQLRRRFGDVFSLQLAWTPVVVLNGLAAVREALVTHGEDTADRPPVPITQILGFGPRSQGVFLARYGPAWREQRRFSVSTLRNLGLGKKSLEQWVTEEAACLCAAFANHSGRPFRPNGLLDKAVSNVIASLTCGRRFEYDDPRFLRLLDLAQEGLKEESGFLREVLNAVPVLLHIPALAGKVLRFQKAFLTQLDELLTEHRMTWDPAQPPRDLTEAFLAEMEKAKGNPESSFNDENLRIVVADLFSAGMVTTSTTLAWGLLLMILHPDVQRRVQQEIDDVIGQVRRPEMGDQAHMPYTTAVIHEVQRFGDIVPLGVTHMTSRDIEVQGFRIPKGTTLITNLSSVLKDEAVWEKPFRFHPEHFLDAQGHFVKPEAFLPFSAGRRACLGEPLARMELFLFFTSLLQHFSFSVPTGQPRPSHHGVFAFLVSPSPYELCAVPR

CCCCCCCCCCCCCCC
Potency [1]: inactive | Potency [2]: inactive | Potency [3]: inactive | Potency [4]: inactive | Potency [5]: inactive

CC(C)CCCCCCCCCCCCCCC(=O)O
Potency [1]: inactive | Potency [2]: inactive | Potency [3]: inactive | Potency [4]: inactive | Potency [5]: inactive

CC(=O)N[C@H]1[C@@H]([C@H](O)[C@H](O)CO)OC(C(=O)O)=C[C@@H]1N=C(N)N
parasite growth, % of DMSO control [6]: 96.2% | parasite growth remaining, % of DMSO control (lower = more inhibition) [7]: 100% | parasite growth, % of control (lower = inhibition) [8]: 142% | growth, % of control [9]: 100% | Potency [2]: inactive | Potency [3]: inactive | Potency [4]: inactive | Potency [5]: inactive

C=CCOC(=O)c1ccccc1C(=O)OCC=C
Potency [10]: 5.01 µM (active) | Potency [11]: inactive | activation [12]: -3.26% (inactive) and 2.9% (inactive) | Potency [2]: inactive | Potency [3]: inactive | Potency [4]: inactive | Potency [5]: inactive

CCCCC(CC)C(=O)O (stereo unspecified)
Potency [1]: inactive | Potency [2]: inactive | Potency [3]: inactive | Potency [4]: inactive | Potency [5]: inactive

CC(C)=CCCC(C)CCO (stereo unspecified)
Potency [1]: inactive | Potency [2]: inactive | Potency [3]: inactive | Potency [4]: inactive | Potency [5]: inactive

CCNc1nc(N)nc(Cl)n1
Potency [1]: inactive | Potency [2]: inactive | Potency [3]: inactive | Potency [4]: inactive | Potency [5]: inactive

COc1c2ccoc2cc2oc(=O)ccc12
Potency [13]: 5.01 µM (active) | Potency [14]: 2 µM (active)

COc1cccc2c1C(=O)c1c(O)c3c(c(O)c1C2=O)C[C@@](O)(C(=O)CO)C[C@@H]3O[C@H]1C[C@H](N)[C@H](OC2CCCCO2)[C@H](C)O1 (stereo partly specified)
Potency [15]: 44.7 µM (active) | Potency [16]: 5.62 µM (active) | Potency [17]: 7.94 µM (active)

Nc1nc(OCc2ccccc2)c2[nH]cnc2n1
parasite growth, % of DMSO control [6]: 83.5% | parasite growth remaining, % of DMSO control (lower = more inhibition) [7]: 103% | parasite growth, % of control (lower = inhibition) [8]: 72.1% | growth, % of control [9]: 44%

CC=C1C2C=C(C)CC1(N)c1ccc(=O)[nH]c1C2 (stereo unspecified)
parasite growth, % of control (lower = inhibition) [8]: 79.2% | growth, % of control [9]: 103%

COC(=O)[C@H]1[C@H]2C[C@@H]3c4[nH]c5ccccc5c4CCN3C[C@H]2C[C@@H](OC(=O)c2cc(OC)c(OC)c(OC)c2)[C@@H]1OC
Potency [17]: inactive | Potency [18]: 11.2 µM (active) | Potency [19]: inactive

CCCCOc1c(C(=O)c2c(F)cc(C)cc2F)cnc2n[nH]cc12
Potency [19]: 1.52 µM (active) | Potency [20]: 1.52 µM (active)

CC[C@@]1(O)C[C@H](O[C@H]2C[C@H](N(C)C)[C@H](O[C@H]3C[C@H](O)[C@H](O[C@H]4CCC(=O)[C@H](C)O4)[C@H](C)O3)[C@H](C)O2)c2c(cc3c(c2O)C(=O)c2c(O)cccc2C3=O)[C@@H]1C(=O)OC
Potency [20]: 3.04 µM (active)

CC(C)C[C@H](CC(=O)O)C(=O)N[C@@H](Cc1c[nH]c2ccccc12)C(=O)N[C@@H](C)c1ccccc1
Potency [2]: inactive | Potency [3]: inactive | Potency [5]: inactive | Potency [21]: inactive
